Reference: PMC4102417

tested on: murine 3T3 fibroblasts; test: primary screen, percent viability or growth; higher = less effect of the substance
Protocol: Similarly, for measuring the cytotoxicity concentration (CC50) for 3T3 fibroblast cells, cultures were incubated with drugs for 72 hours and developed using Alamar Blue (Alamar Biosciences Inc, Sacramento, CA) as previously described.

SMILES | Mammalian (3T3) cell % growth at 10 uM [%]
CCCCCCCCCCCCCC(=O)O[C@@H]1[C@@H](C)[C@@]2(O)[C@@H](C=C(CO)C[C@]3(O)C(=O)C(C)=C[C@@H]23)[C@@H]2C(C)(C)[C@]12OC(C)=O | 89.2
CCCCC1C(=O)N(c2ccccc2)N(c2ccc(O)cc2)C1=O (stereo not drawn) | 72.8
N=C(N)c1ccc(OCCCCCOc2ccc(C(=N)N)cc2)cc1.O=S(=O)(O)CCO | 94.8
CC(C)c1c(O)ccc2c1CC[C@H]1C(C)(C)CCC[C@]21C | 67.4
N[C@@H](Cc1ccc(O)c(O)c1)C(=O)O | 3.9
COC(=O)[C@H]1[C@H]2C[C@@H]3c4[nH]c5cc(OC)ccc5c4CCN3C[C@H]2C[C@@H](OC(=O)c2cc(OC)c(OC)c(OC)c2)[C@@H]1OC | 100
COC1C=CC23c4cc5c(cc4CN(CC2O)C3C1)OCO5 (stereo not drawn) | 36.2
CN(C)CCCN1c2ccccc2CCc2ccc(Cl)cc21.Cl | 84.6
COc1cc(/C=C/C(=O)N2CCC=CC2=O)cc(OC)c1OC | 1
CCCCCC(=O)O[C@]1(C(C)=O)CC[C@H]2[C@@H]3CCC4=CC(=O)CC[C@]4(C)[C@H]3CC[C@@]21C | 100
COC(=O)C1(C)CCC2(C)CCC3(C)C4=CC=C5C(=CC(=O)C(O)=C5C)C4(C)CCC3(C)C2C1 (stereo not drawn) | 0.6
CC1(C)C=CC(=O)C2(C)C1CC(=O)C1(C)C2CCC2(C)C(c3ccoc3)OC(=O)C3OC321 (stereo not drawn) | 100
CC12CCC3C(CCC4CC(O)CCC43C)C1CCC2=O (stereo not drawn) | 100
Oc1cc2c(cc1O)C1c3ccc(O)c(O)c3OCC1(O)C2 (stereo not drawn) | 100
COc1ccc2cc1Oc1ccc(cc1)C[C@H]1c3c(cc4c(c3Oc3cc5c(cc3OC)CCN(C)[C@@H]5C2)OCO4)CCN1C | 33.1
COc1cc(OC)c2c(=O)c(OC)c(-c3ccc(OC)c(OC)c3)oc2c1 | 43.3
CC(=O)OC1c2c(ccc3ccc(=O)oc23)OC(C)(C)C1OC(=O)CC(C)C (stereo not drawn) | 81.2

SMILES | Mammalian (3T3) cell % growth at 10 uM [%]
COC(=O)CCC(C)C1CCC2C3C(O)CC4CC(O)CCC4(C)C3CC(O)C12C (stereo not drawn) | 81
C[C@H]1CC[C@]2(NC1)O[C@H]1C[C@H]3[C@@H]4CC[C@H]5C[C@@H](O[C@@H]6O[C@H](CO)[C@H](O[C@@H]7O[C@H](CO)[C@@H](O)[C@H](O[C@@H]8OC[C@@H](O)[C@H](O)[C@H]8O)[C@H]7O[C@@H]7O[C@H](CO)[C@@H](O)[C@H](O)[C@H]7O)[C@H](O)[C@H]6O)CC[C@]5(C)[C@H]4CC[C@]3(C)[C@H]1[C@@H]2C | 0.1
CC[C@H](C)C(=O)O[C@H]1CCC=C2C=C[C@H](C)[C@H](CC[C@@H]3C[C@@H](O)CC(=O)O3)[C@H]21 | 2.9
COc1ccc2cc1Oc1ccc(cc1)C[C@H]1c3cc(c(OC)cc3CCN1C)Oc1c(OC)c(OC)cc3c1[C@H](C2)N(C)CC3 | 14.6
O=C(O)CC[N+](=O)[O-] | 88.6
CN(C)C(=S)SSC(=S)N(C)C | 0.3
N#Cc1nn(-c2c(Cl)cc(C(F)(F)F)cc2Cl)c(N)c1S(=O)C(F)(F)F (stereo not drawn) | 100
CCOC(=O)C(CCc1ccccc1)NC1CCc2ccccc2N(CC(=O)O)C1=O.Cl (stereo not drawn) | 66.8
NS(=O)(=O)c1cc(C(=O)O)c(NCc2ccco2)cc1Cl | 79.1
COC(=O)C1=C(C)NC(C)=C(C(=O)OC)C1c1ccccc1[N+](=O)[O-] | 1.7
COC(=O)C1(C)CCCC2(C)c3ccc(C(C)C)cc3C(=O)CC12 (stereo not drawn) | 91.8
COC(=O)CC1C2(C)CC34OC5(C)OC6(C7/C(=C(\OC)C(C)C)C(=O)OC(c8ccoc8)C7(C)C(OC(=O)C(C)C)C(OC)C6(O5)C13C)C(OC)C4(OC)C2OC(C)=O (stereo not drawn) | 53.4
Nc1nc(=S)c2[nH]cnc2[nH]1 | 98.3
CC(=O)Oc1ccc(Cl)c2cccnc12 | 0.5
CCOc1ccc(Cc2nccc3cc(OCC)c(OCC)cc23)cc1OCC | 95.1
C=CC(C)(O)CCC1C(=C)CC(O)C2C(C)(C)CCCC12C (stereo not drawn) | 74
